# Hits are enriched below; roughly 2.1% of the tested compounds scored in any of these assays.
# GalR3 antagonist: GalR3 antagonists in HEK293 cells, primary screen, cell-based, fluorescence readout. Galanin receptor type 3 (Homo sapiens), O60755. HEK293 GalR3-CNG cAMP membrane potential fluorescence; galR3 body fused to GalR1 C-terminus. inhibition, % at 3 µM. 360,000 tested, 0.44% active. AID 651719, 2012;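 active = inhibition above the screen-wide average plus 3 SD, cut at about 13% in these data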;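 note: forskolin and galanin both at EC90 stimulate the cells; cAMP rise reported by CNG channel membrane potential dye signal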
# Target sequence (O60755 1-299 limits assumed): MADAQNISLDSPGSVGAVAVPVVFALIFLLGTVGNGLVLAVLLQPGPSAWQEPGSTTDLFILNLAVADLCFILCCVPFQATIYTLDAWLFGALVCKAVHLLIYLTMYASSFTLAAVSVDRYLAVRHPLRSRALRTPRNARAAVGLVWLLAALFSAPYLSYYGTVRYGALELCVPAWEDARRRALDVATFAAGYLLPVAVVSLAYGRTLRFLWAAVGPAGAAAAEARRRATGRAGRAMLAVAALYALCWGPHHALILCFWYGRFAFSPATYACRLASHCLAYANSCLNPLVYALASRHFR
# Gli-Sufu antag: Gli-Sufu pathway antagonists, primary screen, luciferase luminescence, Sufu-KO-LIGHT cells, uHTS; Sufu-KO-LIGHT fibroblasts, Gli luciferase reporter luminescence; inhibition, % at 5 µM; 340,000 tested, 0.74% active; AID 588413, 2011;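 active = inhibition above about 55%, limit read from the data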
# aDG glyco up: activators of alpha-DG glycosylation, primary screen, uHTS, Pro5-aDG cells, AlphaScreen; alpha-DG glycosylation AlphaScreen (IIH6); 0% Pro5, 100% B10-LARGE cell signal; activation, % at 10 µM; 360,000 tested, 0.22% active; AID 624168, 2012;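 active = activation of at least 8% versus controls, or a plate z-score of at least 8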;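 note: Pro5 are CHO cells carrying HIG-tagged alpha-DG that lacks glycosylation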
# HIV Env fusion: inhibitors of HIV-1 Env-driven cell-cell fusion, primary screen, HeLa-JRFL effector, CEM21 target cells, luciferase. inhibition, % at 12.3 µM. 360,000 tested, 1.1% active;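 active = mean replicate inhibition score of at least 50 and every replicate individually at or above 50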
# NR2F2 inh: NR2F2 transcriptional activity inhibitors, primary screen, cell-based, luciferase reporter, HEK293T, luminescence. COUP transcription factor 2 (Homo sapiens), P24468. HEK293T NGFI-A luciferase reporter. inhibition, % at 8.6 µM. 370,000 tested, 0.7% active. AID 686940, 2013;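 active = inhibition above a per-plate cutoff, mean inhibition of test wells between control levels plus 3 SD, cut at about 38% in these data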;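 note: cells cotransfected with COUP-TFII expression vector driving the NGFI-A reporter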
# Gal4-VP16 ctr: Gal4-VP16 luciferase reporter inhibitors, counter-screen for COUP-TFII antagonist project, cell-based, luminescence, HEK293. shares compounds with NR2F2 inh. inhibition, % at 8.5 µM. 2,500 tested, 25% active. AID 687007, 2013; in the data active = inhibition above about 13%
# COUP-TFII conf: NR2F2 transcriptional activity inhibitors, confirmation, cell-based, luciferase reporter, HEK293, triplicate. shares compounds with NR2F2 inh. 2,500 tested, 45% active. HEK293 NGFI-A luciferase reporter, luminescence. inhibition, % at 8.5 µM;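 active = mean inhibition over three repeats above a set limit taken from the earlier primary screen, cut at about 38% in these data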
# A number is an active result; n = inactive; u = inconclusive; x = no result given; ! = a repeat was not active.
SMILES,GalR3 antagonist,Gli-Sufu antag,aDG glyco up,HIV Env fusion,NR2F2 inh,Gal4-VP16 ctr,COUP-TFII conf
C[C@@H]1CCCCO[C@H](CN(C)C(=O)Cc2ccccc2)[C@H](C)CN([C@@H](C)CO)C(=O)c2cc(NC(=O)Nc3ccc(C(F)(F)F)cc3)ccc2O1,x,x,x,n,x,x,x
CCCCOc1ncnc2c1[nH]c1ccccc12,n,n,n,x,49.3,n,n
O=C(c1ccc(F)cc1)C1CCN(c2ncnc3sccc23)CC1,x,x,x,x,63,n,56
CN(c1ccc(C(=O)N2CCN(Cc3ccc4c(c3)OCO4)CC2)cc1)S(=O)(=O)c1ccccc1,n,n,n,u,48,n,n
CO[C@H]1CN(C)C(=O)c2cc(NS(=O)(=O)CC(F)(F)F)ccc2OC[C@H](C)N(C(=O)NC(C)C)C[C@H]1C,x,x,x,n,x,x,x
C[C@@H]1CCCCO[C@H](CN(C)C(=O)CCC(F)(F)F)[C@H](C)CN([C@@H](C)CO)C(=O)c2cc(NC(=O)NC3CCCCC3)ccc2O1,x,x,x,n,x,x,x
C[C@H]1CN([C@@H](C)CO)C(=O)c2cccc(NC(=O)C3CCCCC3)c2O[C@@H]1CN(C)CC1CCCCC1,x,x,x,n,x,x,x
CN(C)CCCn1c(=S)[nH]c2ccccc2c1=O,n,n,n,n,n,x,x
COc1ccc(S(=O)(=O)Nc2ccc3c(c2)C(=O)N([C@H](C)CO)C[C@H](C)[C@@H](CN(C)S(=O)(=O)c2c(C)noc2C)OCCCC[C@H](C)O3)cc1,x,x,x,n,x,x,x
C=CCN=C1NN=C(c2cc(C)n(CCOC)c2C)CS1,n,57.9,n,75.0,86.1,75.5,96.0
Cc1cn([C@H]2C=C[C@@H](CO)O2)c(=O)[nH]c1=O,n,n,n,n,60.7!,n,n
C[C@@H]1CCCCO[C@@H](CN(C)C(=O)c2ccncc2)[C@@H](C)CN([C@H](C)CO)C(=O)c2cc(NS(C)(=O)=O)ccc2O1,x,x,x,n,x,x,x
COc1ccc(NC(=O)/C(Cl)=C(/Cl)S(=O)Cc2ccccc2)cn1 (configuration not stated),n,65.7,n,x,61.4,88.2,100.0
CCc1c(C)nc2cc(-c3ccc(OC)c(OC)c3)nn2c1N1CCC(C)CC1,n,n,n,x,n,x,x
COc1ccc(-c2nc(C#N)c(NCCCN(C)C)o2)cc1OC,n,n,n,x,n,x,x
C=CC(=O)N1C/C(=C/c2ccc(F)cc2)C(=O)/C(=C\c2ccc(F)cc2)C1,n,n,n,111,106,86,104
Cc1cc(C2=NNC(=NC3CC3)SC2)c(C)n1-c1ccccc1,n,90.5,n,n,52.4,70.6,106.0
CC(C)C(=O)N1CCN(c2ccc(NC(=O)COc3ccccc3[N+](=O)[O-])cc2)CC1,n,n,n,n,50,n,n
O=[N+]([O-])c1ccc(Cl)c(C2Nc3cccc4cccc(c34)N2)c1,n,n,n,57.6,41.3,n,n
COC(=O)C1CN(Cc2cn(Cc3ccc(Cl)cc3)nn2)CCS(=O)(=O)N1Cc1ccc(Cl)cc1 (configuration not stated),x,x,x,x,38,n,n
CCOc1ccc(-c2nc(CSCC(=O)N3CCN(c4cccc(OC)c4)CC3)c(C)o2)cc1,x,n,n,x,66.4,16.6,44.4
C[C@H]1CCCCO[C@@H](CN(C)C(=O)Cc2ccccc2)[C@@H](C)CN([C@@H](C)CO)C(=O)c2cc(NS(=O)(=O)c3cccs3)ccc2O1,x,x,x,n,x,x,x
O=C(Nc1nc2c(s1)CCCC2)c1ccc(S(=O)(=O)N2CCCc3ccccc32)cc1,n,n,n,64.0,49.7,n,n
Nc1nc(SCC(=O)Nc2ccc(Oc3ccccc3)cc2)n[nH]1,n,n,n,n,n,x,x
CCc1ccc(S(=O)(=O)Nc2cc3c(cc2C)n(C)c(=O)n3C)cc1,n,65.2,n,n,40.6,n,n
SMILES,GalR3 antagonist,Gli-Sufu antag,aDG glyco up,HIV Env fusion,NR2F2 inh,Gal4-VP16 ctr,COUP-TFII conf
COc1cc(-c2cnc3c(NC=O)cc(-c4cccc(C(F)(F)F)c4)cn23)cc(OC)c1OC,n,x,n,n,41,n,n
CCOc1ccc(OCC)c(NC(=O)C2CCCN2S(=O)(=O)c2cccc3cccnc23)c1 (configuration not stated),n,n,n,n,40,n,n
CC(=O)N(/N=C1\Sc2ccccc2C1=O)c1ccc(C)cc1C,n,n,n,x,64,24,76
COc1ccc(-c2cn(CC[C@@H]3CC[C@@H](NC(=O)Cc4ccccn4)[C@@H](CO)O3)nn2)cc1,x,x,x,n,x,x,x
C[C@@H]1CN([C@H](C)CO)C(=O)c2cc(C3=CCCC3)cnc2O[C@@H]1CN(C)Cc1ccccc1,x,x,x,n,x,x,x
CCCC#Cc1cnc2c(c1)C(=O)N([C@@H](C)CO)C[C@H](C)[C@H](CN(C)Cc1ccc3c(c1)OCO3)O2,x,x,x,n,x,x,x
CCCC1CCC2(CCCN2CCOC(=S)Nc2ccccc2OC)CC1 (configuration not stated),x,x,x,x,51,n,n
COc1ccc(-n2nnnc2SCC(=O)NC2CC2)cc1,n,n,n,x,n,x,x
CC(=O)c1cccc(NC(=O)C2Cc3c(-c4ccccc4Oc4ccccc4)ccnc3O2)c1 (configuration not stated),n,x,n,n,41,n,n
COc1cccc(S(=O)(=O)N(C)C[C@H]2Oc3cc(C4=CCCC4)ccc3S(=O)(=O)N([C@@H](C)CO)C[C@@H]2C)c1,x,x,x,n,x,x,x
CC(=O)Oc1ccccc1C(=O)C=Cc1cccc([N+](=O)[O-])c1,27.6,n,n,n,46.8,n,n
O=C(O)CCCCCCCCc1cn(Cc2ccc(C(=O)c3ccccc3)cc2)nn1,n,n,n,n,n,x,x
COc1ccc(S(=O)(=O)Nc2ccc3c(c2)C(=O)N([C@@H](C)CO)C[C@@H](C)[C@@H](CN(C)C(=O)CCCN(C)C)OCCCC[C@@H](C)O3)cc1,x,x,x,n,x,x,x
Cc1ccc(C(=O)Nc2nc3ccccc3[nH]2)cc1,n,n,n,n,49.4,n,n
C[C@H](CO)N1C[C@H](C)[C@H](CN(C)C(=O)Nc2cccc3ccccc23)Oc2ccc(NC(=O)NC3CCCCC3)cc2C1=O,x,x,x,n,x,x,x
COc1ccc([Si](C)(C)[C@H]2[C@H](CCO)O[C@@]3(C(=O)N4c5c(cc(OC)cc53)C(C)=CC4(C)C)[C@@H]2C)cc1,x,x,x,n,x,x,x
Nc1cc(S(=O)(=O)c2ccc(N3CCCCC3)c(N)c2)ccc1N1CCCCC1,n,x,n,n,42.5,n,n
Cc1ccc(S(=O)(=O)Nc2cccc3c2O[C@@H](CN(C)C(=O)Nc2ccccc2)[C@@H](C)CN([C@@H](C)CO)C3=O)cc1,x,x,x,n,x,x,x
